# Assay results published in PubChem BioAssay (NCI).
# About 83,000 compounds went through this panel and 20% of them were active in at least one assay; those are over-represented in the sample as a whole.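 Percent growth is the endpoint: 0 to 100 indicates growth inhibition (40 means 60% inhibition), 0 means no net growth, and negative values indicate cell death.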 Unmarked numbers belong to inactive results. Activity calls are given as the source filed them. The calls were made as follows: active = growth percent below 10; inactive = the rest.
# System: SNB-19 CNS
# Experiment: NCI-60 one-dose screen, 48 h (100 = growth as untreated, 0 = no growth, -100 = all killed)
# Settings: 10 µM unless noted
row,SMILES,growth
1,COc1cc(CCn2nnc3c(Nc4ccc(N5CCOCC5)cc4)ncnc32)cc(OC)c1,93.3%
2,COc1ccc(-c2cn[nH]c2-c2cc(OC)c3c(c2)OCO3)cc1,41.7%
3,Cc1ccc(OCCn2c(C)nn(-c3ccc(Cl)cc3)c2=O)cc1,109%
4,O=C(Nc1ccc(I)cc1)c1cc([N+](=O)[O-])ccc1O,35.4%
5,O=C(NNC(=S)Nc1ccccc1)c1ccccn1,52.2%
6,COc1ccc(-c2cn[nH]c2-c2cc(OC)c3c(c2)OCCO3)cc1,60.4%
7,COc1cc(Cn2c(SCCC(=O)Nc3ccc(F)cc3)nc3ccccc3c2=O)cc(OC)c1OC,80.4%
8,COc1cc(-c2cc(/C=C3\CCCCC3=O)[nH]n2)cc(OC)c1OC,97.5%
9,Cc1ccc(S(=O)(=O)NCCCNc2nccc(-c3c(-c4ccccc4)nc4sccn34)n2)cc1,75.4%
10,O=C1C2=C(C(=O)c3c(O)ccc(O)c31)N(c1cccnc1)Cc1ccccc1O2,5.25% (active)
11,COc1ccc(NC(=O)CSc2nc3ccc(Cl)cc3c(=O)n2-c2ccccc2C(F)(F)F)c(OC)c1OC,68.1%
12,CC(C)C[C@H](NC(=O)[C@@H](Cc1ccccc1)n1ccc(Nc2ccccc2)cc1=O)B(O)O,18.1%
13,Cc1cccc(NC(=O)c2sc3nc4c(cc3c2N)CCCC4)c1,50.5%
14,O=c1oc2c([nH]c3ccc4ccccc4c32)c2ccccc12,108%
15,CC1CCc2c(sc(NC(=O)CSc3nnc4ccccn34)c2C(N)=O)C1 (stereo not given),115%
